The values that follow come from PubChem BioAssay (NCI).

Compounds without any hit were thinned out: in the full panel of roughly 79,000, 15% have a hit. A number with no mark means an inactive call. The source made the active and inactive calls. No stated cut-off is given here; in the data, active means growth inhibition above about 70%; inactive means the rest.

Test [1] is described as follows: NCI Yeast Anticancer Drug Screen. Data for the rad50 strain (AID 155).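 Further: 0% = growth of vehicle-only cultures of the same strain.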 Particulars: S. cerevisiae rad50 strain growth inhibition; at 50.0 µM; active compounds read high. Summed up:
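A DNA repair-deficient yeast mutant serves as the test organism; compound-induced growth inhibition is calculated against vehicle-treated cells.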

Test [2] in a line: NCI Yeast Anticancer Drug Screen. Data for the mec2-1 strain (AID 157). To be noted: S. cerevisiae mec2-1 strain, at 50.0 µM, active compounds read high. In short, it runs like this: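 Growth inhibition is read against vehicle-treated controls after compound exposure of the mec2-1 yeast strain, which is defective in DNA damage repair or cell cycle control.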
Test [3] can be described thus: NCI Yeast Anticancer Drug Screen. Data for the sgs1 mgt1 strain (AID 161).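 Further: 0% = growth of cultures given vehicle only.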 Particulars: S. cerevisiae sgs1 mgt1 strain, at 50.0 µM, active compounds read high. In short, it runs like this: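 Compounds are added to genetically altered yeast, and growth is compared with cultures given vehicle alone to give percent inhibition.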
Test [4] is described as follows: NCI Yeast Anticancer Drug Screen. Data for the cln2 rad14 strain (AID 165).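 Further: 0% = growth equal to vehicle treated cultures.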 Particulars: S. cerevisiae cln2 rad14 strain, at 50.0 µM, active compounds read high. In short, it runs like this: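 Growth inhibition, relative to vehicle-treated controls, is the read-out. The test organism is a yeast strain with defined genetic alterations, cln2 rad14.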
The nature of test [5]: NCI Yeast Anticancer Drug Screen. Data for the bub3 strain (AID 167). To be noted: S. cerevisiae bub3 mutant strain, at 50.0 µM, active compounds read high. In short, it runs like this:
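Inhibition values come from growth of compound-treated mutant yeast normalised to vehicle-treated controls.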

A short description of test [6]: NCI Yeast Anticancer Drug Screen. Data for the mlh1 rad18 strain (AID 175). Particulars: S. cerevisiae mlh1 rad18 strain growth inhibition; at 50.0 µM; active compounds read high. In short, it runs like this: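 Cells of a genetically altered yeast strain, deficient in DNA damage repair, were treated with compound. Their growth was then compared with that of vehicle-treated cultures to give inhibition.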

For `CC(=O)N(c1ccccn1)c1ccccn1`, the growth inhibition in test [1] is -15.3%; in test [2], -10.2%; in test [3] it was -19.9%; in test [4] it was -54.5%; in test [5], 0.5%; in test [6], -31.2%.

Consider `O=[N+]([O-])c1ccc(I)c(I)c1`, for which the growth inhibition is -20.8% in test [1]; -3.8% in test [2]; 0.1% in test [3]; -43.2% in test [4]; -0.45% in test [5]; 7.85% in test [6].

For `COc1cc2c(cc1OC)C(c1ccccc1[N+](=O)[O-])=NCC2`, the growth inhibition in test [1] is 0.2%; in test [2], -0.8%; in test [3], 29.7%; in test [4], 11.7%; in test [5], 22.5%; in test [6], 15.2%.

Turning to `CCCCSc1nc2ccc([N+](=O)[O-])cc2s1`, the growth inhibition in test [1] was 40.6%; in test [2] it was -4.2%; in test [3] it was 37.5%; in test [4], 2.1%; in test [5], 4.45%; in test [6], 12.9%.

With `CCOC(=O)Oc1ccc(C(=O)Oc2ccccc2)cc1OC`, the growth inhibition was 18.1% in test [1]; 4.1% in test [2]; 12.9% in test [3]; -48.8% in test [4]; 42.1% in test [5]; 10% in test [6].

In the case of `O=c1cc(-c2ccccc2)oc2c1ccc1c(O)cccc12`, the growth inhibition in test [1] is 11.1%; in test [2], -2.5%; in test [3], -6.9%; in test [4] it was 21.5%; in test [5], 31.9%; in test [6], 8.95%.

`CN(C)CCn1c(CO)nc2c1c(=O)n(C)c(=O)n2C`: the growth inhibition is -9.95% in test [1]; 12.2% in test [2]; -21.4% in test [3]; -15.2% in test [4]; 0.1% in test [5]; -5.6% in test [6].

With `CCOC(=O)NN(C(=O)OCC)C(=C(C1=CCCCC1)N1CCOCC1)N(NC(=O)OCC)C(=O)OCC`, the growth inhibition is -14.4% in test [1]; 4.25% in test [2]; 3.3% in test [3]; 1.9% in test [4]; -4.8% in test [5]; -6.5% in test [6].

As for `O=C(NCCCCNCCCNC(=O)c1ccc([N+](=O)[O-])cc1)c1ccc([N+](=O)[O-])cc1`, the growth inhibition in test [1] is -5.5%; in test [2] it was 4.1%; in test [3] it was -11.1%; in test [4], -26.3%; in test [5] it was 4.4%; in test [6] it was -11.4%.

In the case of `Cc1ccc(S(=O)(=O)CCC(=O)c2ccc([N+](=O)[O-])cc2)cc1`, the growth inhibition in test [1] is 9.35%; in test [2], 20.1%; in test [3], 14.8%; in test [4], 6.65%; in test [5], 3.05%; in test [6], 16.9%.

`[Br][Pt+2][Br].[NH-]c1cccc(F)c1.[NH-]c1cccc(F)c1`: the growth inhibition in test [1] was 50.9%; in test [2], 11.4%; in test [3] it was 39.4%; in test [4] it was 6.4%; in test [5], 5.65%; in test [6], 46.3%.

For the molecule `CCC(CC)=NNc1ccc([N+](=O)[O-])cc1[N+](=O)[O-]`, the growth inhibition was -2.45% in test [1]; -11.4% in test [2]; -13.6% in test [3]; -51.1% in test [4]; 0.75% in test [5]; -9.85% in test [6].

On to `FC(F)(Br)C(F)(Cl)Br` (centres undefined), for which the growth inhibition was 18.6% in test [1]; 18.8% in test [2]; 17.6% in test [3]; 17.4% in test [4]; 1.5% in test [5]; 24.7% in test [6].

On to `NS(=O)(=O)c1ccc(N2C(=O)C3C(C2=O)C2(Cl)C(Cl)=C(Cl)C3(Cl)C2(Cl)Cl)cc1` (centres undefined), for which the growth inhibition in test [1] is -6.4%; in test [2] it was -6.95%; in test [3] it was 3.25%; in test [4], 15.1%; in test [5] it was -4.7%; in test [6], 20.6%.

For the molecule `Cc1ccc(NC(=O)CC2Sc3ccccc3NC2=O)c(C)c1` (centres undefined), the growth inhibition in test [1] is -7.6%; in test [2] it was -7.35%; in test [3], 7.5%; in test [4] it was -4.4%; in test [5], -20.3%; in test [6], -11.8%.

For `C=CCc1cccc(CC=C)c1OCCN(CC)CC`, the growth inhibition is 13.4% in test [1]; 17.1% in test [2]; 17.6% in test [3]; 10.2% in test [4]; 7.3% in test [5]; 16.8% in test [6].

In the case of `CC(=O)OC1CCC2(C)C(CCC3C2CCC2(C)C(c4cccc(=O)o4)CCC32)C1` (centres undefined), the growth inhibition in test [1] is 22.5%; in test [2] it was 8.9%; in test [3], 11.4%; in test [4], 14.8%; in test [5] it was 0.35%; in test [6] it was 2.3%.

As for `CCCCCC/C=C1\CCC(CN(C)C)C1=O` (centres undefined), the growth inhibition in test [1] was 79.4% (active); in test [2], 93.2% (active); in test [3], 91.1% (active); in test [4], 89.8% (active); in test [5], 90.7% (active); in test [6], 91.4% (active).

Turning to `CC(C)NC(=O)OCc1c(COC(=O)NC(C)C)c(S(=O)(=O)c2ccccc2)n2c1CCC2`, the growth inhibition is 11.5% in test [1]; 1.5% in test [2]; -20.6% in test [3]; 4.7% in test [4]; 1.35% in test [5]; 25.6% in test [6].
